We go through 16 compounds from PubChem BioAssay AID1259240 (Keith Lab, Institute of Cancer Science, University of …, 2017).

Unmarked numbers belong to inactive results. The source made the active and inactive calls. No stated cut-off is given here; in the data, active means fold change mostly below about -2 (no sharp cut-off); inactive means mostly above about -1.8.

The test is described as follows: TERT promoter activity modulators, primary screen, cell-based, luciferase reporter, human (AID 1259240). The settings on record: A2780 TERT promoter luciferase reporter, 16 h; at 20 µM, fold versus average of vehicle-only wells. On the technique in general: In a reporter assay the amount or activity of a reporter protein is the signal.
In the case of `CCOC(=O)N1CCC(Nc2c(N3CCCCC3C)c(=O)c2=O)CC1` (stereo unspecified), the fold change was 1.02.
For the compound `O=C(CSc1nc(-c2ccc(F)cc2)cc(C(F)(F)F)n1)NCCCn1ccnc1`, the fold change was -1.16.
Turning to `COc1ccc(-n2c(C)c(C(C)=O)c3cc(OCC(N)=O)ccc32)cc1`, the fold change was -1.38.
As to `CC1=C(C(=O)Nc2ccccc2)C(c2ccccn2)n2nc(CCCO)nc2N1` (stereo unspecified), the compound was called inactive.
Turning to `CCCCN1C(=O)/C(=C2\SC(N3CCCCC3)=NC2=O)c2ccccc21`, the fold change is -8.65 (active).
In the case of `c1ccc2c(c1)CCN2c1nnc(Cc2ccncc2)c2ccccc12`, the fold change was -1.29.
`CC(C)n1cnc2cc(NCc3ccncc3)ccc21`: the fold change was -2.71 (active).
Still for that read-out and setting: the value for `COc1cc2c(c(OC)c1OC)C(c1cccnc1)CC(=O)N2` (stereo unspecified) was -1.07; that for `CCSC1=NSC2=NC(=O)/C(=C\c3coc4ccccc4c3=O)C(=N)N12` was 1.16.
Still for that read-out and setting: with `CCC1(C)Cc2ccccc2-c2nc(NCCO)n(-c3ccccc3)c(=O)c21` (stereo unspecified) the figure was -1.48; with `O=C1CC(c2ccc(F)c(F)c2)c2cc3c(cc2N1)OCO3` (stereo unspecified), 1.27.
The same measure, in the same setting: the value for `O=C(CCN1C(=O)c2ccccc2S1(=O)=O)Nc1cc(Cl)ccc1Cl` was 1.22; that for `Cc1nnc(NC(=O)Cn2c(=O)sc3ccccc32)s1` was -1.03.
Regarding `C=CCn1c(Oc2ccc(C(=O)OC)cc2)nc2c1c(=O)n(C)c(=O)n2C`, the fold change was -2.04 (active).
On the same count and under the same terms, with `CN1CCN(C(=O)C2CCN(c3ccc(N4CCOCC4)nn3)CC2)CC1` the figure was -1.4; with `CCc1ccc2nc(Nc3nccc(C)n3)nc(C)c2c1`, 1.83.
